From PubChem BioAssay (EPA / NIEHS)
Where “and” joins values, the source holds several entries; their conditions need not be identical. Equal entries are not always repeated. Some structures have more than one record in an assay (separate samples or runs), and their calls can disagree. Calls of active or inactive are those of the source. Rule for the calls: active = hit-call score of the fitted dose curve at least 0.9, where 1 is the maximum; inactive = score below 0.9.

Experiments:
[1] = read-out: Tumor necrosis factor (Homo sapiens) (UniProt P01375); assay: BSK_LPS_TNFa: BioMAP Diversity Plus: LPS Assay for Tumour Necrosis Factor alpha (TNFa) Biomarker Activity (AID 2283085); conditions: primary human HUVEC with PBMC; actives raise or lower the signal
Procedure, shortened: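 Human umbilical vein endothelial cells co-cultured with PBMC and stimulated with LPS. TNFa was measured by ELISA 24 h after chemical dosing, fitted bidirectionally relative to DMSO.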

[2] = read-out: Vascular cell adhesion molecule 1 (VCAM1), VCAM1 (gene 7412); assay: BSK_LPS_VCAM1: BioMAP Diversity Plus: LPS Assay for Vascular cell adhesion molecule 1 (VCAM1) Biomarker Activity (AID 2283086); conditions: primary human HUVEC with PBMC; actives raise or lower the signal
Procedure, shortened: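 Human umbilical vein endothelial cells co-cultured with PBMC and stimulated with LPS; VCAM-1 measured by ELISA 24 h after dosing. Bidirectional curve fitting against DMSO baseline; cytotoxicity tracked in parallel by SRB total-protein staining.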

[3] = read-out: CD38, CD38 (gene 952); assay: BSK_SAg_CD38: BioMAP Diversity Plus: SAg Assay for CD38 Biomarker Activity (AID 2283087); conditions: primary human HUVEC with PBMC; actives raise or lower the signal
Procedure, shortened: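 Human HUVEC plus PBMC co-culture stimulated with superantigen; CD38 measured by ELISA 24 h after chemical dosing. Fluorescence read-out, bidirectional fit against DMSO; cytotoxicity tracked in parallel by SRB and Alamar Blue.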

[4] = read-out: CD40, CD40 (gene 958); assay: BSK_SAg_CD40: BioMAP Diversity Plus: SAg Assay for CD40 Biomarker Activity (AID 2283088); conditions: primary human HUVEC with PBMC; actives raise or lower the signal
Procedure, shortened: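 HUVEC/PBMC co-culture, 24 h post-dose; CD40 by ELISA, fluorescence intensity; bidirectional fit vs DMSO negative control.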

[5] = read-out: CD69, CD69 (gene 969); assay: BSK_SAg_CD69: BioMAP Diversity Plus: SAg Assay for CD69 Biomarker Activity (AID 2283089); conditions: primary human HUVEC with PBMC; actives raise or lower the signal;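 for AC50: cell surface CD69 protein quantified by ELISA with fluorescence detection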
Procedure, shortened: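 Endothelial/PBMC co-culture; chemical added; 24 h incubation; CD69 ELISA with fluorescence detection; bidirectional fit vs DMSO.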

[6] = read-out: Monocyte Chemoattractant Protein-1 (MCP1), CCL2 (gene 6347); assay: BSK_SAg_MCP1: BioMAP Diversity Plus: SAg Assay for Monocyte Chemoattractant Protein-1 (MCP1) Biomarker Activity (AID 2283090); conditions: primary human HUVEC with PBMC; actives raise or lower the signal
Procedure, shortened: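 MCP-1 levels in the endothelial–PBMC SAg co-culture were quantified by ELISA at 24 h post-dosing; both increases and decreases versus DMSO scored. Cytotoxicity monitored by SRB total protein in parallel cultures.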

[7] = read-out: E-selectin (Homo sapiens) (UniProt P16581); assay: BSK_SAg_Eselectin: BioMAP Diversity Plus: SAg Assay for Eselectin Biomarker Activity (AID 2283091); conditions: primary human HUVEC with PBMC; actives raise or lower the signal
Procedure, shortened: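 E-selectin ELISA readout at 24 h post-dosing in human umbilical vein endothelial cell/PBMC co-culture; gain or loss of signal fitted relative to DMSO baseline.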

[8] = read-out: Monokine induced gamma interferon (MIG), CXCL9 (gene 4283); assay: BSK_SAg_MIG: BioMAP Diversity Plus: SAg Assay for Monokine induced gamma interferon (MIG) Biomarker Activity (AID 2283092); conditions: primary human HUVEC with PBMC; actives raise or lower the signal
Procedure, shortened: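 Measures CXCL9 protein by ELISA in a human vascular primary-cell co-culture (umbilical vein endothelium with PBMC) 24 h after chemical addition. Activity is scored up or down from the DMSO control.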

[9] = BSK_SAg_PBMCCytotoxicity: PBMC Cytotoxicity Assessment in the BioMAP Diversity Plus: SAg Assay (AID 2283093); conditions: primary human HUVEC with PBMC;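 note: PBMC viability measured as Alamar Blue reduction fluorescence at 546/580 nm; fitted both ways against DMSO so a hit may be loss or gain of signal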;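 for AC50: PBMC superantigen activated with SEB plus TSST-1 one hour after compound addition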
Procedure, shortened: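 Compound added to 75,000 PBMC/well for 1 h; SEB and TSST-1 then added at 20 ng/mL final each; 90 h incubation; Alamar Blue 6 h; read 546/580 nm ex/em. Activity fitted bidirectionally relative to DMSO baseline.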

[10] = read-out: Interleukin-8 (IL8), CXCL8 (gene 3576); assay: BSK_SAg_IL8: BioMAP Diversity Plus: SAg Assay for Interleukin-8 (IL8) Biomarker Activity (AID 2283094); conditions: primary human HUVEC with PBMC; actives raise or lower the signal
Procedure, shortened: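 Human umbilical vein endothelial cells co-cultured with PBMC, stimulated with superantigen; IL-8 measured by ELISA 24 h after chemical dosing. Bidirectional fitting versus DMSO; SRB staining in parallel cultures tracks cytotoxicity.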

Tumor necrosis factor (Homo sapiens), sequence (P01375 whole entry, looked up): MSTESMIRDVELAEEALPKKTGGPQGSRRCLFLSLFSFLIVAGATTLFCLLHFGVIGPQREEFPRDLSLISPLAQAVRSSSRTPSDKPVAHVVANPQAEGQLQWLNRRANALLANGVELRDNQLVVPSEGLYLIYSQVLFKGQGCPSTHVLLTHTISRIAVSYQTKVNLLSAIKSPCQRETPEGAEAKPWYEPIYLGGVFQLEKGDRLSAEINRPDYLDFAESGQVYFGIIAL
E-selectin (Homo sapiens), sequence (P16581 whole entry, looked up): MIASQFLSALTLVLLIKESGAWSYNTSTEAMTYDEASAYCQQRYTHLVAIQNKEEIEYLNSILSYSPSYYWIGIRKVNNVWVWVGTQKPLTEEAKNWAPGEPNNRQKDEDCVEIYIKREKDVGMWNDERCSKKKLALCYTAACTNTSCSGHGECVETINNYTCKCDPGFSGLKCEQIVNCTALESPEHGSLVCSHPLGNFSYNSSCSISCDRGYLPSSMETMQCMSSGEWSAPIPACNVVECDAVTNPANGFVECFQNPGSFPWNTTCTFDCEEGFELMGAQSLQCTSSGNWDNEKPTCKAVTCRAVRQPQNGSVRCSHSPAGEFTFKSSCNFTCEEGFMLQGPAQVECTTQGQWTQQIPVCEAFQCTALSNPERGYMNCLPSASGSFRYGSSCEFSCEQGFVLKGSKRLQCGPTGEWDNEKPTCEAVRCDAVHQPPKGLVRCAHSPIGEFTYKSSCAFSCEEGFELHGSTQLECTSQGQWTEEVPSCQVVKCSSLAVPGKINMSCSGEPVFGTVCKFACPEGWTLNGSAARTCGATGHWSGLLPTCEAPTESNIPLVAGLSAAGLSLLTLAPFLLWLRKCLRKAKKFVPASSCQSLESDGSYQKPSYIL

SMILES	outcome [1]	outcome [2]	outcome [3]	outcome [4]	outcome [5]	outcome [6]	outcome [7]	outcome [8]	outcome [9]	outcome [10]	AC50 [1]	AC50 [2]	AC50 [3]	AC50 [4]	AC50 [5]	AC50 [6]	AC50 [7]	AC50 [9]	AC50 [10]	AC50 [8]
CC(C)c1ccc(CO)cc1	inactive	inactive	inactive	inactive	inactive	inactive	inactive	inactive	inactive	inactive										
CC(=O)C(Cl)C(=O)N(C)C (stereo not drawn)								inactive			9.78 µM (active)	20 µM (active)	20 µM (active)	20 µM (active)	16.7 µM (active)	20 µM (active)	25.4 µM (active)	7.81 µM (active)	14.1 µM (active)	
O=C(O)C(F)(F)C(F)(F)C(F)(F)C(F)(F)C(F)(F)C(F)(F)C(F)(F)C(F)(F)C(F)(F)C(F)(F)F		inactive	inactive		inactive	inactive	inactive		inactive	inactive	31.4 µM (active) and 4.39 µM (active) and 4.42 µM (active)	29.6 µM (active)	37.4 µM (active)	29.2 µM (active) and 5.41 µM (active) and 5.27 µM (active)	30.5 µM (active)	35.1 µM (active)	35.3 µM (active)	31.5 µM (active)	26.8 µM (active)	
COP(=S)(OC)Oc1cc(Cl)c(Cl)cc1Cl		inactive	inactive	inactive	inactive	inactive		inactive	inactive	inactive	32.6 µM (active)						5.51 µM (active)			
COC(=O)Cc1ccccc1	inactive	inactive	inactive	inactive	inactive	inactive	inactive		inactive	inactive				31.3 µM (active)						
CCCCCCCCC(=O)NCc1ccc(O)c(OC)c1	inactive	inactive	inactive	inactive	inactive	inactive	inactive	inactive	inactive	inactive										
CCNc1nc(NC(C)(C)C)nc(SC)n1	inactive	inactive	inactive	inactive		inactive	inactive	inactive	inactive	inactive					14.6 µM (active)					
O=[N+]([O-])c1ccc(O)c([N+](=O)[O-])c1	inactive	inactive	inactive	inactive	inactive	inactive	inactive	inactive	inactive	inactive										
Nc1cccc2ccccc12	inactive	inactive	inactive	inactive	inactive	inactive	inactive	inactive	inactive	inactive										
CC(C)(C)c1cc(O)ccc1O											9.38 µM (active)	8.15 µM (active)	8.22 µM (active)	8.26 µM (active)	5.54 µM (active)	8.93 µM (active)	5.56 µM (active)	3.17 µM (active)	7.38 µM (active)	11.4 µM (active)
COP(=S)(OC)Oc1ccc(S(=O)(=O)N(C)C)cc1	inactive	inactive	inactive	inactive	inactive	inactive	inactive	inactive	inactive	inactive										
C=CC(=O)OCCCCCC(C)C	inactive	inactive	inactive	inactive	inactive	inactive	inactive	inactive	inactive	inactive										
CN(C)N=O	inactive	inactive	inactive	inactive	inactive	inactive	inactive	inactive	inactive	inactive										
CCCCCCCCc1ccc(O)cc1											33.6 µM (active)	30.5 µM (active)	31.2 µM (active)	32.2 µM (active)	31.7 µM (active)	32.6 µM (active)	29.2 µM (active)	29 µM (active)	32.2 µM (active)	35.6 µM (active)
Oc1c(I)cc(I)cc1I	inactive								inactive			14.3 µM (active)	25.4 µM (active)	25.3 µM (active)	29.4 µM (active)	32.3 µM (active)	14.7 µM (active)		34.3 µM (active)	34.2 µM (active)
COc1cc(OC)nc(NC(=O)NS(=O)(=O)c2ncccc2C(=O)N(C)C)n1	inactive	inactive	inactive	inactive	inactive	inactive	inactive		inactive	inactive										

SMILES	outcome [1]	outcome [2]	outcome [3]	outcome [4]	outcome [5]	outcome [6]	outcome [7]	outcome [8]	outcome [9]	outcome [10]	AC50 [1]	AC50 [2]	AC50 [3]	AC50 [4]	AC50 [5]	AC50 [6]	AC50 [7]	AC50 [9]	AC50 [10]	AC50 [8]
NC(=O)O	inactive	inactive	inactive	inactive	inactive	inactive	inactive	inactive	inactive	inactive										
CC(C)CCCCCCOC(=O)c1ccccc1C(=O)OCCCCCCC(C)C	inactive	inactive	inactive	inactive	inactive	inactive		inactive	inactive	inactive							0.016 µM (active)			
COc1cc(-c2ccc(N)c(OC)c2)ccc1N	inactive	inactive	inactive	inactive	inactive	inactive		inactive	inactive	inactive		23.9 µM (active)					11.8 µM (active)		7.64 µM (active)	
O=C(O)C(F)(F)C(F)(F)C(F)(F)C(F)(F)C(F)(F)C(F)(F)F	inactive	inactive	inactive	inactive	inactive	inactive	inactive	inactive	inactive	inactive										
OCc1ccco1	inactive	inactive	inactive	inactive	inactive	inactive	inactive	inactive	inactive	inactive										
Cn1sc(Cl)cc1=O								inactive			31.2 µM (active)	29.3 µM (active)	31.3 µM (active)	26.4 µM (active)	26.4 µM (active)	30.7 µM (active)	20 µM (active)	16.9 µM (active)	20 µM (active)	
O=C(O)C(Cl)(Cl)Cl	inactive	inactive	inactive	inactive	inactive	inactive	inactive		inactive	inactive										
COP(=S)(OC)Oc1c(Cl)cc(C)cc1Cl	inactive		inactive	inactive	inactive	inactive	inactive	inactive	inactive	inactive		13.8 µM (active)								
CC(=O)OC(c1ccccc1)C(Cl)(Cl)Cl (stereo not drawn)	inactive	inactive	inactive	inactive	inactive	inactive	inactive		inactive	inactive					14.2 µM (active)		20 µM (active)		13.4 µM (active)	
C[C@@H]1C[C@@H]([C@H](O)CC2CC(=O)NC(=O)C2)C(=O)[C@@H](C)C1											7.89 µM (active)	9.45 µM (active)	6.11 µM (active)	2.6 µM (active)	6.63 µM (active)	7.88 µM (active)	0.585 µM (active)	4.6 µM (active)	1.4 µM (active)	13 µM (active)
ClCC(Cl)CCl	inactive	inactive	inactive	inactive	inactive	inactive	inactive	inactive	inactive	inactive										
O=Cc1cccc(Oc2ccccc2)c1	inactive	inactive	inactive	inactive	inactive	inactive	inactive	inactive	inactive	inactive										
COC(=O)c1sccc1S(=O)(=O)NC(=O)Nc1nc(C)nc(OC)n1	inactive	inactive	inactive	inactive	inactive	inactive	inactive	inactive	inactive	inactive										
NC(=S)Nc1ccccc1	inactive	inactive	inactive	inactive	inactive	inactive	inactive	inactive	inactive	inactive										
C(=NC1CCCCC1)=NC1CCCCC1											35.1 µM (active)	30.4 µM (active)	14.1 µM (active)	17.3 µM (active)	7.97 µM (active)	19.3 µM (active)	3.97 µM (active)	16.5 µM (active)	3.97 µM (active)	12.6 µM (active)
